Potency and affinity values are given separately. The source made the active and inactive calls.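 The calls were made as follows: active = fitted IC50 of 30 µM or less, with percent of control binding at that IC50 of 60 or less; inactive = the rest.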
Target: Mothers against decapentaplegic homolog 3 (Homo sapiens) (UniProt P84022)
Experiment: blockers of Smad3 complex formation in lysate – cell lysate, secondary confirmation, chemiluminescent ELISA, HEK293 lysate, dose response (AID 1058)

Chain of Mothers against decapentaplegic homolog 3 (Homo sapiens) (P84022 whole entry, looked up): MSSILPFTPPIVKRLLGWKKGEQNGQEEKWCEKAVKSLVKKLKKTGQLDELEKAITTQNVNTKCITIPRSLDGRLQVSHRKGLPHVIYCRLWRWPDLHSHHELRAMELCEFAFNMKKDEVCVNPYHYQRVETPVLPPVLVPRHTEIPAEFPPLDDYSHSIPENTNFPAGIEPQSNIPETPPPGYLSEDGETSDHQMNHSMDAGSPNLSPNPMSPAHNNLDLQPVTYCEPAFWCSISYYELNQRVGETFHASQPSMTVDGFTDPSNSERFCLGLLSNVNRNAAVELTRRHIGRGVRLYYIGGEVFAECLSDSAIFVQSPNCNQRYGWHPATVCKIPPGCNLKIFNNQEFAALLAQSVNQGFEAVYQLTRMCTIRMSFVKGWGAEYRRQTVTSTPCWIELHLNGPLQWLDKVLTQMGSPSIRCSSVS

## Oc1cc2c(cc1C(c1ccc(F)cc1)N1CCOCC1)OCO2 (stereo unspecified)
  outcome: inactive
